# Laboratory results from PubChem BioAssay (EPA / NIEHS).
# Active and inactive are the calls of the source. The calls were made as follows: active = hit-call score of the fitted dose curve at least 0.9, where 1 is the maximum; inactive = score below 0.9.
# Tests used:
# [1] = read-out: Macrophage colony-stimulating factor (MCSF), CSF1 (gene 1435); test: BSK_hDFCGF_MCSF: BioMAP Diversity Plus: hDFCGF Assay for Macrophage colony-stimulating factor (MCSF) Biomarker Activity (AID 2283060); conditions: primary human foreskin fibroblasts; actives raise or lower the signal
# Outline: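 fibroblasts (human foreskin, primary), 24 h post-dose; M-CSF by ELISA; bidirectional fit, DMSO = baseline.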
# [2] = BSK_hDFCGF_SRB: Viability Assessment in the BioMAP Diversity Plus: hDFCGF Assay (AID 2283061); conditions: primary human foreskin fibroblasts;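 also: cells exposed to compound for 24 h before the read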
# Outline: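 SRB-based viability read on primary human skin fibroblasts at 24 h: TCA fixation, 0.1% dye, 560 nm. Gain or loss of signal is fitted against the DMSO negative control.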
# [3] = read-out: TIMP metallopeptidase inhibitor 1 (TIMP1), TIMP1 (gene 7076); test: BSK_hDFCGF_TIMP1: BioMAP Diversity Plus: hDFCGF Assay for TIMP metallopeptidase inhibitor 1 (TIMP1) Biomarker Activity (AID 2283062); conditions: primary human foreskin fibroblasts; actives raise or lower the signal
# Outline: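 Bidirectional curve fitting against DMSO baseline yielded this endpoint, based on ELISA detection of TIMP-1 in primary human foreskin fibroblasts exposed to compound for 24 h.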
# [4] = read-out: Monokine induced gamma interferon (MIG), CXCL9 (gene 4283); test: BSK_hDFCGF_MIG: BioMAP Diversity Plus: hDFCGF Assay for Monokine induced gamma interferon (MIG) Biomarker Activity (AID 2283063); conditions: primary human foreskin fibroblasts; actives raise or lower the signal
# Outline: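 Endpoint derived by bidirectional fitting relative to DMSO; MIG quantified via ELISA in primary human foreskin fibroblasts harvested 24 h after dosing.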
# [5] = read-out: Matrix Metallopeptidase 1 (MMP1), MMP1 (gene 4312); test: BSK_hDFCGF_MMP1: BioMAP Diversity Plus: hDFCGF Assay for Matrix Metallopeptidase 1 (MMP1) Biomarker Activity (AID 2283064); conditions: primary human foreskin fibroblasts; actives raise or lower the signal
# Outline: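 Primary human foreskin fibroblasts exposed to chemicals for 24 h; MMP1 measured by ELISA. Cytotoxicity tracked by SRB staining in parallel cultures; bidirectional fit relative to DMSO.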
# [6] = read-out: Vascular cell adhesion molecule 1 (VCAM1), VCAM1 (gene 7412); test: BSK_hDFCGF_VCAM1: BioMAP Diversity Plus: hDFCGF Assay for Vascular cell adhesion molecule 1 (VCAM1) Biomarker Activity (AID 2283065); conditions: primary human foreskin fibroblasts; actives raise or lower the signal
# Outline: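 Measured after 24 h chemical treatment of primary human skin fibroblasts, VCAM-1 was detected by ELISA and concentration-response analysed in both directions versus DMSO vehicle.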
# [7] = read-out: Plasminogen activator inhibitor-1 (PAI1), SERPINE1 (gene 5054); test: BSK_hDFCGF_PAI1: BioMAP Diversity Plus: hDFCGF Assay for Plasminogen activator inhibitor-1 (PAI1) Biomarker Activity (AID 2283066); conditions: primary human foreskin fibroblasts; actives raise or lower the signal
# Outline: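 Human foreskin fibroblast primary cells, 24 h chemical exposure; PAI-1 measured by ELISA. Bidirectional fitting relative to DMSO; parallel cultures stained with SRB for total protein to flag overt cytotoxicity.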
# [8] = read-out: Intercellular Adhesion Molecule 1 (ICAM1), ICAM1 (gene 3383); test: BSK_KF3CT_ICAM1: BioMAP Diversity Plus: KF3CT Assay for Intercellular Adhesion Molecule 1 (ICAM1) Biomarker Activity (AID 2283067); conditions: primary human keratinocytes with fibroblasts; actives raise or lower the signal
# Outline: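 Bidirectional curve fitting against a DMSO baseline was applied to ICAM-1 ELISA signal from primary human skin co-cultures harvested 24 h after treatment, with SRB staining of parallel wells for overt cytotoxicity.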
# [9] = read-out: Interferon-gamma inducible Protein 10 (IP10), CXCL10 (gene 3627); test: BSK_KF3CT_IP10: BioMAP Diversity Plus: KF3CT Assay for Interferon-gamma inducible Protein 10 (IP10) Biomarker Activity (AID 2283068); conditions: primary human keratinocytes with fibroblasts; actives raise or lower the signal
# Outline: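 In a primary skin co-culture of keratinocytes and fibroblasts, IP-10 is quantified by ELISA at 24 h after dosing. SRB staining of parallel wells monitors overt toxicity. Curves are fitted both directions against DMSO.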
# [10] = BSK_KF3CT_SRB: Viability Assessment in the BioMAP Diversity Plus: KF3CT Assay (AID 2283069); conditions: primary human keratinocytes with fibroblasts;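 also: total protein by sulforhodamine B staining as a cytotoxicity measure; read 24 h after compound addition; fitted for both signal gain and loss against DMSO baseline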
# Outline: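 Human keratinocyte and foreskin fibroblast co-culture exposed to chemical for 24 h. Total protein measured in parallel cultures by 0.1% sulforhodamine B staining after 10% TCA fixation, read at 560 nm; bidirectional fit relative to DMSO.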
# [11] = read-out: Interleukin-1 alpha (IL1a), IL1A (gene 3552); test: BSK_KF3CT_IL1a: BioMAP Diversity Plus: KF3CT Assay for Interleukin-1 alpha (IL1a) Biomarker Activity (AID 2283070); conditions: primary human keratinocytes with fibroblasts; actives raise or lower the signal
# Outline: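 Primary human keratinocyte plus foreskin fibroblast co-culture, dosed and measured at 24 h in 96-well plates. IL-1a level quantified by ELISA; bidirectional fit relative to DMSO.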
# [12] = read-out: TIMP metallopeptidase inhibitor 2 (TIMP2), TIMP2 (gene 7077); test: BSK_KF3CT_TIMP2: BioMAP Diversity Plus: KF3CT Assay for TIMP metallopeptidase inhibitor 2 (TIMP2) Biomarker Activity (AID 2283071); conditions: primary human keratinocytes with fibroblasts; actives raise or lower the signal
# Outline: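 Co-culture of human primary keratinocytes and foreskin fibroblasts, measured 24 h after chemical dosing. TIMP-2 quantified by ELISA and fitted in both directions relative to DMSO. Cytotoxicity checked in parallel cultures by SRB total-protein staining.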
# [13] = read-out: Transforming growth factor beta 1 (TGFb1), TGFB1 (gene 7040); test: BSK_KF3CT_TGFb1: BioMAP Diversity Plus: KF3CT Assay for Transforming growth factor beta 1 (TGFb1) Biomarker Activity (AID 2283072); conditions: primary human keratinocytes with fibroblasts; actives raise or lower the signal
# Outline: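 Human keratinocyte/foreskin fibroblast co-culture; TGF-b1 measured by ELISA 24 h after dosing, fitted bidirectionally versus DMSO. Cytotoxicity checked in parallel cultures by total protein (SRB staining, 560 nm).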
# [14] = read-out: C-C motif chemokine 2 (Homo sapiens) (UniProt P13500); test: BSK_KF3CT_MCP1: BioMAP Diversity Plus: KF3CT Assay for Monocyte Chemoattractant Protein 1 (MCP1/CCL2) Biomarker Activity (AID 2283073); conditions: primary human keratinocytes with fibroblasts; actives raise or lower the signal
# Outline: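 Biomarker MCP-1 is measured by ELISA in primary human keratinocytes co-cultured with foreskin fibroblasts, 24 h after chemical treatment; DMSO serves as the negative control and activity baseline.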
# [15] = read-out: Matrix Metallopeptidase 9 (MMP9), MMP9 (gene 4318); test: BSK_KF3CT_MMP9: BioMAP Diversity Plus: KF3CT Assay for Matrix Metallopeptidase 9 (MMP9) Biomarker Activity (AID 2283074); conditions: primary human keratinocytes with fibroblasts; actives raise or lower the signal
# Outline: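 Human keratinocyte and foreskin fibroblast co-culture exposed to chemicals for 24 h; MMP9 biomarker measured by ELISA, bidirectional fitting relative to DMSO; cytotoxicity tracked by SRB total protein staining in parallel cultures.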
# [16] = read-out: urokinase plasminogen activator (uPA), PLAU (gene 5328); test: BSK_KF3CT_uPA: BioMAP Diversity Plus: KF3CT Assay for urokinase plasminogen activator (uPA) Biomarker Activity (AID 2283075); conditions: primary human keratinocytes with fibroblasts; actives raise or lower the signal
# Outline: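 Primary human keratinocyte/foreskin fibroblast co-culture exposed to chemical; uPA measured by ELISA at 24 h. Bidirectional fit versus DMSO, with parallel SRB total-protein staining for cytotoxicity.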
# [17] = read-out: CD40, CD40 (gene 958); test: BSK_LPS_CD40: BioMAP Diversity Plus: LPS Assay for CD40 Biomarker Activity (AID 2283076); conditions: primary human HUVEC with PBMC; actives raise or lower the signal
# Outline: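 Using a multiplexed primary human co-culture (umbilical vein endothelium plus PBMC), CD40 was read by ELISA 24 h after dosing, with cytotoxicity tracked by sulforhodamine B staining of parallel cultures and activity fitted bidirectionally versus DMSO.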
# [18] = read-out: E-selectin (Homo sapiens) (UniProt P16581); test: BSK_LPS_Eselectin: BioMAP Diversity Plus: LPS Assay for Eselectin Biomarker Activity (AID 2283077); conditions: primary human HUVEC with PBMC; actives raise or lower the signal
# Outline: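 Dose chemical onto LPS-driven HUVEC/PBMC co-culture; after 24 h, run ELISA for E-selectin; fit up- and down-going responses relative to DMSO control.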
# [19] = read-out: Interleukin-8 (IL8), CXCL8 (gene 3576); test: BSK_LPS_IL8: BioMAP Diversity Plus: LPS Assay for Interleukin-8 (IL8) Biomarker Activity (AID 2283078); conditions: primary human HUVEC with PBMC; actives raise or lower the signal
# Outline: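 In this LPS system, chemical-treated human umbilical vein endothelium/PBMC co-cultures were harvested at 24 h for IL-8 ELISA.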
# E-selectin (Homo sapiens), sequence (P16581 whole entry, looked up): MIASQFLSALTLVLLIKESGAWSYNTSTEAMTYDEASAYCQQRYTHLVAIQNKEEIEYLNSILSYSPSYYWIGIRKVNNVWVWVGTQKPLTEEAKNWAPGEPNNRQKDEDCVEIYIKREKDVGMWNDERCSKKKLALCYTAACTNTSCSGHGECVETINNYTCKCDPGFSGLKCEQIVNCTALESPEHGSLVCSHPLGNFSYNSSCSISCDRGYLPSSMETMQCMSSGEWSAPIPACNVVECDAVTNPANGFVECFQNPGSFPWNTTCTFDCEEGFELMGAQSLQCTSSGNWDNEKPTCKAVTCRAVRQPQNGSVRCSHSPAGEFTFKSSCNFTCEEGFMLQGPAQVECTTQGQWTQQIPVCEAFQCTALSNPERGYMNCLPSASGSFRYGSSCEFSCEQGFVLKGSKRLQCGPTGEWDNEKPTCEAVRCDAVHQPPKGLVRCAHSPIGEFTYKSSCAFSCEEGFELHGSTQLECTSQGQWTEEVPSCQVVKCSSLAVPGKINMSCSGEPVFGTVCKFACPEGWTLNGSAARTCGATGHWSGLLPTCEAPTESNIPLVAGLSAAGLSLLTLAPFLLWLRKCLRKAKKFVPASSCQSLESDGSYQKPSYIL
compound,measurement,setting,value
ClC1=C(Cl)[C@]2(Cl)[C@@H]3[C@@H](Cl)[C@H]4O[C@H]4[C@@H]3C1(Cl)C2(Cl)Cl,outcome,[1],inactive
same,AC50,[2],5.55 µM (active)
same,outcome,[3],inactive
same,outcome,[4],inactive
same,outcome,[5],inactive
same,outcome,[6],inactive
same,outcome,[7],inactive
same,outcome,[8],inactive
same,outcome,[9],inactive
same,outcome,[10],inactive
same,outcome,[11],inactive
same,outcome,[12],inactive
same,outcome,[13],inactive
same,outcome,[14],inactive
same,outcome,[15],inactive
same,outcome,[16],inactive
same,outcome,[17],inactive
same,outcome,[18],inactive
same,outcome,[19],inactive
Cc1cc2c3c(c1)C(c1ccccc1)=N[C@@H](NC(=O)c1ccncc1)C(=O)N3CC2,outcome,[1],inactive
same,outcome,[2],inactive
same,outcome,[3],inactive
same,outcome,[4],inactive
same,AC50,[5],14 µM (active)
same,outcome,[6],inactive
same,AC50,[7],5.53 µM (active)
same,outcome,[8],inactive
same,outcome,[9],inactive
same,outcome,[10],inactive
same,outcome,[11],inactive
same,outcome,[12],inactive
same,outcome,[14],inactive
same,outcome,[15],inactive
same,outcome,[16],inactive
same,AC50,[17],3.97 µM (active)
same,outcome,[18],inactive
same,outcome,[19],inactive
